Source: PubChem BioAssay AID1789 (The Scripps Research Institute Molecular Screening Center, 2009)
The whole screen tested about 290,000 compounds, of which about 2,700 (0.93%) were called active.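 How the source made its calls: active means inhibition above the screen-wide mean plus 3 SD, computed separately per campaign (cut at about 16% in these data); inactive means the rest.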 This excerpt belongs to a sample that is enriched for actives.

system: Heat shock protein HSP 90 (rabbit reticulocyte lysate; luciferase refolding); assay: inhibitors of HSP90 chaperone activity – cell lysate, luminescence, primary screen (AID 1789); settings: 3 h, at 5.6 µM, active compounds read high;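 further: 0% = DMSO wells and 100% = 60 µM geldanamycin wells; inhibitors lower the luminescence because luciferase stays unfolded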

SMILES | inhibition
Cc1nc2ccc(N3CCN(C)CC3)cc2nc1C | 1.77% (inactive)
O=c1c2ccccc2nc(/C=C/c2ccco2)n1-c1ccccc1O | 19.4% (active)
O=c1c2ccccc2nc(/C=C/c2ccc(F)cc2)n1-c1ccccc1O | -2.14% (inactive)
O=c1c2ccccc2nc(-c2ccco2)n1-c1ccc(Br)cn1 | -1.12% (inactive)
COc1cccc(-c2nc3ccc(N4CCN(C)CC4)cc3[nH]2)c1 | 60.8% (active)
CC1=CC(=Cc2sc3ccccc3[n+]2C)C=C(C)O1 | 0.85% (inactive)
O=C(NC(c1ccc(Cl)cc1)P(=O)(Oc1ccccc1)Oc1ccccc1)OCc1ccccc1 (stereo not given) | 1.96% (inactive)
CN(c1ccccc1)c1ccc([N+](=O)[O-])c2nonc12 | 3.91% (inactive)
CN1CCN(c2cc(N3CCNCC3)ccc2[N+](=O)[O-])CC1 | -3.02% (inactive)
CC(C)CN1CCN(Cc2ccccc2C(F)(F)F)CC1CCO (stereo not given) | -3.13% (inactive)
